According to the supplement of paper PMC6522484:
± gives the standard deviation of the averaged measurements.

Columns and labels:
DLD1 [1] = assay: cell viability (CellTiter-Glo) relative to plate median (fraction of plate median); higher = more viable cells; details: 5 µM; treatment time 24 h; reporter: 7TFP
Summary of the method: (§1)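 Per-well firefly luciferase or CellTiterGlo luminescence, normalised to the plate median, is what is reported. It was measured in colorectal cancer cells with stable lentiviral TCF/Wnt firefly luciferase reporters after a 24 h treatment with library compounds at a final 5 µM. The mean of two independent replicates is given.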

HCT116 = assay: as above; details: 5 µM; treatment time 24 h; reporter: TCF4/Wnt
Summary of the method: as §1

SW480 [2] = assay: as above; details: 5 µM; treatment time 24 h; reporter: 7TFP
Summary of the method: as §1

DLD1 [3] = assay: TCF/Wnt firefly luciferase reporter signal relative to plate median (fraction of plate median); higher = higher Wnt reporter signal; details: 5 µM; treatment time 24 h; reporter: 7TFP
Summary of the method: as §1

SW480 [4] = assay: as above; details: 5 µM; treatment time 24 h; reporter: 7TFP
Summary of the method: as §1

Row | SMILES | cell viability (DLD1 [1]) | cell viability (HCT116) | cell viability (SW480 [2]) | TCF/Wnt firefly luciferase reporter signal (DLD1 [3]) | TCF/Wnt firefly luciferase reporter signal (SW480 [4])
1 | O=c1c(O)cc([C@H]2Oc3cc(O)cc(O)c3C[C@H]2O)cc2c([C@H]3Oc4cc(O)cc(O)c4C[C@H]3O)cc(O)c(O)c12 | 0.934 ± 0.033 | 1.01 ± 0.02 | 0.966 ± 0.02 | 0.949 ± 0.044 | 1.04 ± 0.1
2 | NC(=O)c1ncn([C@@H]2O[C@H](CO)[C@@H](O)[C@H]2O)c1N | 0.989 ± 0.03 | 0.947 ± 0.055 | 0.949 ± 0.04 | 1 ± 0.012 | 0.927 ± 0.044
3 | CC[C@H](C)[C@H](N)C1=N[C@H](C(=O)N[C@@H](CC(C)C)C(=O)N[C@H](CCC(=O)O)C(=O)N[C@H](C(=O)N[C@H]2CCCCNC(=O)[C@H](CC(N)=O)NC(=O)[C@@H](CC(=O)O)NC(=O)[C@H](Cc3cnc[nH]3)NC(=O)[C@@H](Cc3ccccc3)NC(=O)[C@H]([C@@H](C)CC)NC(=O)[C@@H](CCCN)NC2=O)[C@@H](C)CC)CS1 | 1.05 ± 0.05 | 1.03 ± 0.021 | 0.992 ± 0.04 | 1.03 ± 0.042 | 1.03 ± 0.021
4 | COCC1=C(C(=O)OC(C)OC(=O)OC(C)C)N2C(=O)[C@@H](NC(=O)/C(=N\OC)c3csc(N)n3)[C@H]2SC1 (stereo not given in full) | 1.07 ± 0.085 | 1.09 ± 0.085 | 1.02 ± 0.028 | 1.01 ± 0.061 | 0.999 ± 0.059
5 | COc1ccc(-c2coc3c(OC)c(OC)cc(O)c3c2=O)cc1 | 1.01 ± 0.017 | 1.07 ± 0.014 | 0.995 ± 0.021 | 1.08 ± 0.064 | 0.98 ± 0.042
6 | CC(C(=O)O)[C@H]1CCC2C3CC=C4C[C@@H](O)CC[C@]4(C)C3CC[C@@]21C (stereo partly drawn) [3beta-HYDROXY-23,24-BISNORCHOL-5-ENIC ACID] | 1.09 ± 0.057 | 1.05 ± 0.071 | 0.999 ± 0.016 | 1.01 ± 0.021 | 1.09 ± 0.028
7 | NC[C@H]1O[C@H](O[C@H]2[C@H](O[C@@H]3O[C@H](CO)[C@@H](O)[C@H]3O)[C@@H](O)[C@H](N)C[C@@H]2N)[C@H](N)[C@@H](O)[C@@H]1O | 0.955 ± 0.018 | 0.996 ± 0.0014 | 0.962 ± 0.0014 | 1.04 ± 0.057 | 0.994 ± 0.023
8 | COc1cccc2c1CCC1=CC(=O)CC[C@@]12C | 1.09 ± 0.099 | 1.004 ± 0.0085 | 1.03 ± 0.021 | 0.944 ± 0.073 | 0.967 ± 0.1
9 | CCCCCCCCCc1ccc(OCCOCCOCCOCCOCCOCCOCCOCCOCCO)cc1 | 0.985 ± 0.064 | 0.947 ± 0.036 | 0.998 ± 0.032 | 1 ± 0.18 | 0.904 ± 0.088
10 | CCCCc1oc2ccccc2c1C(=O)c1cc(I)c(OCCN(CC)CC)c(I)c1 | 1.02 ± 0.089 | 1.02 ± 0.036 | 0.964 ± 0.019 | 1.02 ± 0.029 | 1.04 ± 0.1
11 | CC(=O)NCCc1ccc(O)cc1 [N-(p-Hydroxyphenyl)ethylacetamide] | 1.02 ± 0.04 | 1.09 ± 0.057 | 1.06 ± 0.021 | 0.99 ± 0.099 | 1.14 ± 0.021
12 | NCCCCCC(=O)O | 0.888 ± 0.054 | 1.02 ± 0.014 | 0.972 ± 0.083 | 1 ± 0.11 | 1.01 ± 0.081
13 | COc1cc(O)c2c(=O)c(O)c(-c3ccc(O)c(O)c3)oc2c1 | 1.06 ± 0.014 | 0.992 ± 0.11 | 1.065 ± 0.0071 | 1 ± 0.12 | 1.045 ± 0.0071
14 | CCCCCNC(=N)N/N=C/c1c[nH]c2ccc(OC)cc12 | 0.877 ± 0.1 | 0.964 ± 0.031 | 1.045 ± 0.0071 | 1.1 ± 0.028 | 1.045 ± 0.0071
15 | O=C(NC(Cc1cc(=O)[nH]c2ccccc12)C(=O)O)c1ccc(Cl)cc1 (stereo not given) | 0.93 ± 0.0071 | 0.975 ± 0.026 | 0.931 ± 0.024 | 0.909 ± 0.064 | 0.818 ± 0.069
16 | S=c1[nH]cnc2nc[nH]c12 | 0.733 ± 0.044 | 0.989 ± 0.1 | 0.932 ± 0.012 | 1.22 | 1.03 ± 0.021
17 | O=C(CCc1ccc(O)cc1)c1c(O)cc(O)cc1O | 0.974 ± 0.093 | 0.88 ± 0.047 | 0.933 ± 0.0042 | 0.75 ± 0.047 | 0.858 ± 0.037
18 | CC(=O)OC(C)C[N+](C)(C)C (stereo not given) | 0.968 ± 0.1 | 1.03 ± 0.08 | 0.997 ± 0.019 | 1.01 ± 0.071 | 1.01 ± 0.021
19 | CC(=O)CCCCn1c(=O)c2c(ncn2C)n(C)c1=O | 0.93 ± 0.015 | 0.911 ± 0.054 | 0.94 ± 0.051 | 1.15 ± 0.085 | 1.03 ± 0.014
20 | COc1c2c(cc3occ(-c4ccc5c(c4)OCO5)c(=O)c13)OC(C)(C)C=C2 | 0.973 ± 0.067 | 0.951 ± 0.11 | 0.9305 ± 0.005 | 0.799 ± 0.37 | 0.607 ± 0.49
21 | COc1ccc2ccc(=O)oc2c1CC=C(C)C | 1.04 ± 0.13 | 1.01 ± 0.026 | 0.985 ± 0.036 | 1.01 ± 0.033 | 0.99 ± 0.071
22 | C=C1CC[C@H](O)C/C1=C/C=C1\CCC[C@]2(C)[C@@H]([C@H](C)CCCC(C)C)CC[C@@H]12 | 1.025 ± 0.0071 | 0.969 ± 0.044 | 0.97 ± 0.057 | 0.84 ± 0.04 | 0.882 ± 0.054
23 | CC/C(=C(/CC)c1ccc(O)cc1)c1ccc(O)cc1 | 0.959 ± 0.072 | 0.845 ± 0.021 | 0.982 ± 0.11 | 1.06 ± 0.18 | 1.13 ± 0.028
24 | CCOC(=O)[C@H](CCc1ccccc1)N[C@H]1CCc2ccccc2N(CC(=O)O)C1=O | 0.871 ± 0.1 | 0.899 ± 0.068 | 1.02 ± 0.067 | 1.045 ± 0.0071 | 1.01
25 | CC1CCC(NC(=O)N(CCCl)N=O)CC1 (stereo not given) | 1.01 ± 0.059 | 1.02 ± 0.071 | 1.015 ± 0.0071 | 1.08 ± 0.035 | 1.16 ± 0.028
26 | Oc1cc2c(cc1O)C(c1ccccc1)CNCC2 (stereo not given) | 0.981 ± 0.019 | 0.944 ± 0.05 | 0.934 ± 0.025 | 1.08 ± 0.05 | 1.05 ± 0.064
27 | O=C(/C=C/c1ccc(O)c(O)c1)OCCc1ccccc1 | 0.892 ± 0.031 | 0.94 ± 0.039 | 0.963 ± 0.023 | 0.948 ± 0.059 | 0.9925 ± 0.0078
